# Results: PubChem BioAssay (NCI)
# About 83,000 compounds went through this panel and 20% of them were active in at least one assay; those are over-represented in the sample as a whole.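 Treatment: one concentration, 48 hours, 96-well format. Scoring: percent growth, with anything below 10 considered active.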 A number with no mark means an inactive call. Calls of active or inactive are those of the source.
# Test system: MDA-MB-468 breast
# Test: NCI-60 one-dose screen, 48 h (100 = growth as untreated, 0 = no growth, -100 = all killed)
# Details: 10 µM unless noted
row,Structure (SMILES),growth
1,CN1CCN(Cc2ccc(NC(=O)c3cncc(C#Cc4cnc(N)nc4)c3)cc2C(F)(F)F)CC1,36%
2,Cc1cc2nc(C)c(C)nc2cc1C,112%
3,Cn1c(=O)[nH]c2ccccc2c1=O,107%
4,S=c1[nH]ccn1-c1c(Cl)cccc1Cl,110%
5,Oc1ccc(-c2nc3ccc4[nH]ncc4c3c3c2CCCC3)c2cccnc12,-17.1% (active)
6,CC(c1ccccn1)C(C)(O)C(C)c1ccccn1 (stereo unspecified),106%
7,O=c1[nH]c2ccccc2n2cc3cccnc3c12,-5.08% (active)
8,O=C(CNc1nc(-c2cccc([N+](=O)[O-])c2)cs1)Nc1cccc(Cl)c1,98%
9,COc1ccc(C(=O)Nc2ncc(Cc3cccc(Cl)c3)s2)cc1OC,-1.51% (active)
10,COc1cc(OC)c(C(=O)/C=C/c2cccc(C#N)c2)c(OC)c1,-13.8% (active)
11,Brc1ccc2[nH]cc(-c3cncn3CCc3ccccc3)c2c1,17.2%
12,C=CCNCCN1C(=O)c2ccc3c4c(ccc(c24)C1=O)C(=O)N(CCNCC=C)C3=O,-89.1% (active)
13,O=Cc1ncc(-c2ccc(C(F)(F)F)cc2)c(NC2CCCCCC2)n1,2.41% [100 µM] (active)
14,O=C1/C(=C\c2ccc(Br)cc2)CN(C(=O)c2ccccc2F)C/C1=C\c1ccc(Br)cc1,-54.1% (active)
15,O=C(CSc1nnc(-c2ccc(NC(=O)c3cccnc3)cc2)o1)Nc1cccc(Br)c1,97.3%
16,CCNc1cc(S(=O)(=O)O)ccc1C,97.2%
17,CCCCCCc1nc2c(c(C)nn2-c2ccccc2)c2c1CCCCC2,127%
18,COc1ccc(-c2nc(NC(=O)CS(=O)(=O)c3ccc(F)cc3)sc2C)cc1,32%
19,Fc1ccc(-c2cc3nc(C(Cl)Cl)nc(-c4ccccc4)n3n2)cc1,-59.1% (active)
20,CN(C)c1ccc(Nc2cc(-c3cccc(OC(F)(F)F)c3)nc3ccc(N4CCCC4)cc23)cc1,-48.1% (active)
21,COc1ccc2c(c1)C(c1cc(OC)c3c(c1)OCO3)C1=C(COC1=O)N2 (stereo unspecified),-14.4% (active)
22,CC(/C=C/C=C(\C)[C@H](O)[C@H](C)C(=O)O[C@H]1C[C@H](C)C=C2C=C[C@@]3(C)O[C@@H](O)CC(=O)[C@]3(C)[C@H]21)=C\C=C\C(=O)O,-21.9% (active)
23,NC(=O)NC1(C(=O)O)CCCC1,119%
24,CO/N=C(/C)c1ccc(NC(=O)CSc2nnc(-c3ccncc3)n2-c2ccccc2)cc1,50.8%
25,Oc1c(I)cc(I)cc1CNCc1ccccn1,29.3%
26,C=CC[N+](C)(C)C,97.4%
